KB-3-1 cytotox: KB-3-1 parental cell cytotoxicity; 400,000 tested, 1.4% active; Potency, µM (highest dose often 46.1 µM), usual class: cytotoxic; KB-3-1 viability, CellTiter-Glo ATP luminescence, 72 h; AID 1347075; further: on the % scale 0 is the no-effect control and ±100 the full control effect; nearly all actives have a fitted effect of over 60% in size
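Using CellTiter-Glo luminescence, growth of non-resistant KB-3-1 adenocarcinoma cells is assessed 72 h after pin-tool compound addition at 37 °C. Normalized responses across the concentration series yield fitted curves.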
HT1080 IDH1KD tx: toxicity to HT-1080 IDH1 knockdown cells (counter line). HT-1080 IDH1 knockdown viability, ATP luminescence, 48 h. Potency, µM (highest dose often 46.1 µM), for inactives: at the highest dose activity, negative = toxicity, usual class: cytotoxic. 360,000 tested, 2% active. AID 686971;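 further: 0% = DMSO wells and -100% = cell-free medium wells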
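Luminescent ATP read-out (CellTiter-Glo, 10 min at room temperature) after 48 h compound exposure at 37 °C gave viability of IDH1-knockdown HT-1080 cells. Activity was normalised to DMSO and cell-free wells, then fitted as concentration-response curves.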
SW480 rerep: induces DNA re-replication in SW480 colon adenocarcinoma cells; SW480 DNA re-replication, Hoechst DNA content imaging, 48 h; Potency, µM (titrated, usually from 46.1 µM), without a hit: at the top dose re-replication activation, most hits filed as activators; 340,000 tested, 1.8% active; further: % of control where 0% means no effect; nearly all actives have a fitted effect of over 55% in size
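DNA re-replication was detected as more nuclei of elevated Hoechst intensity after 48 hr exposure to compound (23 nL pinned per well of 250 cells).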
KB-V1 cytotox: kills drug-selected multidrug resistant KB-V1 cells. 400,000 tested, 3.4% active. KB-V1 MDR cells viability, CellTiter-Glo, 72 h. Potency, µM (titrated, usually from 46.1 µM), hits mostly cytotoxic. AID 1347076; further: on the % scale 0 is the no-effect control and ±100 the full control effect; nearly all actives have a fitted effect of over 60% in size
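qHTS viability screen in drug-selected KB-V1 MDR cells: 72 h compound treatment at 37 degrees C, ATP luminescence end point.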
HT1080NT lethal: kills 2HG-producing HT-1080-NT fibrosarcoma cells; HT-1080-NT fibrosarcoma viability, CellTiter-Glo ATP luminescence, 48 h; Potency, µM (series often up to 46.1 µM), for inactives: at the top dose activity, negative = less viability, actives largely listed as cytotoxic; 360,000 tested, 1.6% active; AID 686970;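 further: NT is the 2HG producing partner of a matched IDH1 knockdown line; 0% = DMSO-treated cells and -100% = media-only wells without cells; nearly all actives have a fitted effect of over 55% in size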
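Compounds were tested in concentration-response format on HT-1080-NT cells for 48 hours at 37 degrees C. Cell viability came from CellTiter-Glo luminescence; curves were classified by r2, response magnitude and activity.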
MCF10A rereplic: induces DNA re-replication in MCF 10a normal breast cells; 350,000 tested, 2.9% active; MCF 10A DNA re-replication, Hoechst nuclear intensity, 48 h; Potency, µM (doses to about 46.1 µM), for inactives: at the highest dose activity, positive = re-replication, most hits filed as activators; further: % of control where 0% means no effect; nearly all actives have a fitted effect of over 50% in size
* marks the source's active call; other numbers are inactive results; i = inactive; ? = inconclusive; . = no result shown; ! = not active in a repeat; [ ] = another dose, or the depositor's remark. Only some compounds are listed: those with a hit (about 7.9% of all), similar ones and a draw of the others. The call rests on the fitted dose curve; in most records, active means well fitted curve in the direction sought with a large enough effect; inconclusive means small, poorly fitted or top-dose-only effect, or another doubt; inactive means no such curve, though single readings can be large; an effect the other way counts as inactive or inconclusive. Potency means the concentration at half of the fitted maximal effect.

SMILES | KB-3-1 cytotox | HT1080 IDH1KD tx | SW480 rerep | KB-V1 cytotox | HT1080NT lethal | MCF10A rereplic
Cc1ccccc1CN1C[C@H]2CON(C)[C@H]2C[C@H]1c1cccc(Br)c1 | ? | -5% | . | ? | 0% | .
COc1ccc(CNC(=O)COC(=O)CN2C(=O)C3CC=CCC3C2=O)cc1 (centres undefined) | i | -4% | -3% | i | -5% | 2%
Nc1nc(=S)c2[nH]cnc2[nH]1 | 1µM* | 1.3µM* | 19% | 0.73µM* | 2.3µM* | ?
COc1ccccc1C(=O)Nc1ccccc1SC(=O)c1ccccc1OC | ? | ? | ? | i | 18µM* | 21µM*
CCCCCCCCN1C(=O)[C@H](CC(=O)NCc2ccc(OC)c(OC)c2)C[C@@]2(C(=O)OC)CC(C)(C)CC=C12 | ? | ? | . | 21µM* | ? | .
Cc1ccc(NC2C(=O)NC(=O)NC2=O)cc1 | i | -7% | 11% | i | -15% | 23%
c1ccc(-c2cn3c4c(sc3n2)CCCC4)cc1 | ? | ? | ? | ? | 11µM* | 21µM*!
CC(=O)Nc1cccc(NC(=O)Cc2cccs2)c1 | i | 0% | 3% | i | -3% | 1%
CN(C)S(=O)(=O)c1ccc(N2CCCC2)c(C(=O)NNC(=O)COc2cccc(F)c2)c1 | i | -1% | -16% | i | 2% | -1%
CC(C)(C)NC(=O)CN(Cc1cccs1)C(=O)CN1C(=O)C(=O)c2ccccc21 | i | 0% | ? | i | 1% | 2.1µM*
Cc1nc(Nc2ccc(O)cc2)c2c3c(sc2n1)CCCC3 | i | -24% | 4% | i | ? | ?
CCOC(=O)/C=c1\s/c(=C\c2ccccc2C)c(=O)n1CC(=O)NCc1ccc2c(c1)OCO2 | i | ? | ? | 3.3µM* | ? | ?
O=[N+]([O-])c1ccc(/C=C2\CCC(C3=CCCC3)=C2N2CCOCC2)cc1 | i | -17% | ? | ? | 1% | 23µM*
Cc1ccc(NS(=O)(=O)c2cccc(C(=O)N3CCCCC3)c2)cc1 | i | 12% | -1% | 12µM* | 9% | 23%
COc1ccc(-c2cc(C(=O)N3CC(C)CC(C)C3)c3ccccc3n2)cc1OC (centres undefined) | i | -1% | 16% | i | 0% | 26%
C[C@H](CO)N1C[C@H](C)[C@@H](CN(C)S(C)(=O)=O)Oc2c(NC(=O)Nc3ccccc3)cccc2C1=O | i | -6% | ? | i | 5% | ?
CCn1nc(C)cc1C(=O)N1CCc2c([nH]c3ccccc23)C1c1cc(F)ccc1F (centres undefined) | ? | 23µM* | ? | ? | ? | ?
Cc1ccc(CNC(=O)CSc2ncc(C(=O)Nc3ccccc3)c(=O)n2C)cc1 | i | 11% | -2% | i | 2% | 3%
COc1ccc2c(c1)[C@H]1[C@H](CO2)[C@H](c2ccccc2)[C@]2(C)C(=O)Nc3ccccc3C(=O)N12 | ? | ? | ? | ? | ? | 29µM*
COc1ccc2[nH]c3c(=O)n4c(nc3c2c1)SCCC4 | i | ? | ? | i | ? | ?
CCOC(=O)Cc1csc(Nc2ccc(Cl)cc2)n1 | i | 6% | 6% | i | -4% | -2%
CCN(CC)c1ccc(C2NC(=O)c3ccccc3N2)cc1 (centres undefined) | 4.1µM* | ? | 10µM* | 2.3µM* | ? | 5.8µM*
CC[N+](CC)(CC)CCOc1ccc(/C=C/c2ccccc2)cc1 | ? | 16µM* | -32% | i | ? | 0%
Cc1cccc(CC(=O)N2CC(=O)Nc3ccc(C)cc3C2c2ccc(F)cc2)c1 (centres undefined) | i | . | . | i | . | .
Cc1ccc2nc3n(c(=O)c2c1)-c1cc2ccccc2cc1C(=O)NC3Cc1ccccc1 (centres undefined) | ? | 15µM* | . | ? | ? | .
SMILES | KB-3-1 cytotox | HT1080 IDH1KD tx | SW480 rerep | KB-V1 cytotox | HT1080NT lethal | MCF10A rereplic
CCC[N+](C)(C)c1ccc(/C=C/c2ccncc2)cc1 | 1.5µM* | . | . | i | . | .
CC(=O)Nc1ccc(NC(=O)c2ccc(-c3c(C)noc3C)c3ccoc23)cc1 | i | -25% | . | i | -1% | .
COc1ccc(/C=C2\Sc3ccc(C(=O)NCC4CCCO4)cc3N(C)C2=O)cc1 (centres undefined) | i | -7% | 23µM* | i | ? | 23µM*
CCOC(=O)c1c(-c2ccccc2)csc1NC(=O)c1ccc(S(=O)(=O)N2CCOCC2)cc1 | i | -6% | ? | i | -2% | 12µM*
COc1cc2c(cc1OC)C(c1cccs1)N(C(=O)c1ccncc1)CC2 (centres undefined) | ? | 13µM* | ? | ? | ? | ?
Cc1ccc(OCC(=O)N/N=C/c2ccc([N+](=O)[O-])o2)cc1 | i | ? | -6% | ? | ? | -5%
CC1(C)C2CCC1(CS(=O)(=O)NCc1ccc(C(F)(F)F)cc1)C(=O)C2 (centres undefined) | i | -19% | ? | i | -18% | 5%
Cc1cccc(CN2C(=O)N/C(=C/c3ccc(C)s3)C2=O)c1 | 23µM* | ? | ? | 15µM* | -27% | 7.3µM*
O=C(CSc1n[nH]c(-c2ccccn2)n1)Nc1cccc(Cl)c1 | ? | ? | ? | i | -26% | 17%
CN1C(=O)C(CC#N)(C2(CC#N)C(=O)N(C)c3ccccc32)c2ccccc21 (centres undefined) | i | -2% | 1% | i | 0% | 8%
C/C(=N\NC(=O)Cc1c[nH]c2ccccc12)c1ccc2ccccc2c1 | i | 16µM* | -1% | ? | ? | ?
COc1ccc(C(C)=O)cc1CSc1nnnn1-c1ccc(O)cc1 | i | 0% | -16% | ? | 19% | 4%
O=C(Cc1ccc(Cl)cc1)Nc1ccc2oc(=O)ccc2c1 | i | -17% | 1% | i | 17% | 2%
CC1CC(=Cc2ccc([N+](=O)[O-])cc2)C(=O)O1 (centres undefined) | i | 11% | 1% | i | 2% | 0%
Cc1ccc(-n2nc3c(c2NC(=O)c2c(-c4ccccc4Cl)noc2C)CS(=O)(=O)C3)c(C)c1 | i | 4% | 0% | 12µM* | 12% | 0%
COc1ccc(-c2nnc(SCC(=O)NC3CCCC3)nc2-c2ccc(OC)c(OC)c2)cc1OC | i | . | . | i | . | .
CC1CCCN(C(=O)c2ccc3ncsc3c2)C1 (centres undefined) | i | -1% | 3.7µM* | i | -5% | 9%
CCCOc1ccc(C2C(C(=O)c3cc4ccccc4o3)=C(O)C(=O)N2c2cc(C)on2)cc1 (centres undefined) | ? | 1% | ? | i | -1% | 19%
